± gives the standard deviation of the averaged measurements. Targets with the largest changes are over-represented here; the source holds about 6,200 in all.

Compound in the test: Nc1ncnc2c1ncn2[C@@H]1O[C@H](COP(=O)(O)OP(=O)(O)NP(=O)(O)O)[C@@H](O)[C@H]1O [adenylyl imidodiphosphate]
Description: NP40-soluble protein abundance relative to vehicle (solubility fold change) (ratio); higher = more soluble protein in presence of AMP-PNP. In outline: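 Each value is a fold change relative to the detergent-processed vehicle, calculated per replicate from vsn-normalised intensities. Jurkat crude lysate received eight concentrations (0.1 to 10 mM) for 10 min at room temperature and 3 min at 37 °C, then was solubilised in 0.8% NP40 with benzonase (60 min, 4 °C). The ultracentrifuged supernatant was TMT-labelled and run by LC-MS/MS in three independent experiments.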

UniProt Q8WZ82, sequence (Q8WZ82 whole entry): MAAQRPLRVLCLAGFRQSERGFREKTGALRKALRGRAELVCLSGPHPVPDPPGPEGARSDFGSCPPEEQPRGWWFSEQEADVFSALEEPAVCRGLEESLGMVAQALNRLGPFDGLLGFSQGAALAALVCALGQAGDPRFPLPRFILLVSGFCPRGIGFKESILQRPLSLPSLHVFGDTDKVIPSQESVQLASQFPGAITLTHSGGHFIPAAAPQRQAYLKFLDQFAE
UniProt Q14677, sequence (Q14677 whole entry): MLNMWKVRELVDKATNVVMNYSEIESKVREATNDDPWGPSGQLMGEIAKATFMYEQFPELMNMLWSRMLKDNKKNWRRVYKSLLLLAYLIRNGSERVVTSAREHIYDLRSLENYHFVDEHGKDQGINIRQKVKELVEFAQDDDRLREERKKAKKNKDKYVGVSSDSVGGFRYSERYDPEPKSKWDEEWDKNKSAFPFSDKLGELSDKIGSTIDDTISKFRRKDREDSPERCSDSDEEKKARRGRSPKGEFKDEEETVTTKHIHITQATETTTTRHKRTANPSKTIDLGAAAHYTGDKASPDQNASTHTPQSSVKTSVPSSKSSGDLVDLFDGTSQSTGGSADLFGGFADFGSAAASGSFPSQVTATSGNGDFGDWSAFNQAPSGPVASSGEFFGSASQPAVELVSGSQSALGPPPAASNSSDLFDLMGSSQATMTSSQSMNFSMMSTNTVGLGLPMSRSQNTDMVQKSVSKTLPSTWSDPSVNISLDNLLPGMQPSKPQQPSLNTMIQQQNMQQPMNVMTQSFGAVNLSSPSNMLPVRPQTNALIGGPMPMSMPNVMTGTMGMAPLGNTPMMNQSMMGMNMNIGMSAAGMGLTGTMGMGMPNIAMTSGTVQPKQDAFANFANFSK
UniProt Q5EBL8, sequence (Q5EBL8 whole entry): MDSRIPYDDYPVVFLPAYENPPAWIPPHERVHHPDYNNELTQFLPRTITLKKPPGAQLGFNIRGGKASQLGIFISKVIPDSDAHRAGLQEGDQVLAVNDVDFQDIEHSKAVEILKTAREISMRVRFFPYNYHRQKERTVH
UniProt Q8N0X4, sequence (Q8N0X4 whole entry): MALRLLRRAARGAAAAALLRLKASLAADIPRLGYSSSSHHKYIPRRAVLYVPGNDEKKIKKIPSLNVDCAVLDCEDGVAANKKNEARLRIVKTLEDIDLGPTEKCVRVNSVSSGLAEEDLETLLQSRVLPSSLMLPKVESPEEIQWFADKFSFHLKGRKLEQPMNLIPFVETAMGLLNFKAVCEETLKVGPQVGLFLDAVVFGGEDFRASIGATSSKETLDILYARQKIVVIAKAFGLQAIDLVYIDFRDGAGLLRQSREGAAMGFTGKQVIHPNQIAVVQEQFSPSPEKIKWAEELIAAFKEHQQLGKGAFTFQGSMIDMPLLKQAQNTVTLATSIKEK
UniProt Q8WUH2, sequence (Q8WUH2 whole entry): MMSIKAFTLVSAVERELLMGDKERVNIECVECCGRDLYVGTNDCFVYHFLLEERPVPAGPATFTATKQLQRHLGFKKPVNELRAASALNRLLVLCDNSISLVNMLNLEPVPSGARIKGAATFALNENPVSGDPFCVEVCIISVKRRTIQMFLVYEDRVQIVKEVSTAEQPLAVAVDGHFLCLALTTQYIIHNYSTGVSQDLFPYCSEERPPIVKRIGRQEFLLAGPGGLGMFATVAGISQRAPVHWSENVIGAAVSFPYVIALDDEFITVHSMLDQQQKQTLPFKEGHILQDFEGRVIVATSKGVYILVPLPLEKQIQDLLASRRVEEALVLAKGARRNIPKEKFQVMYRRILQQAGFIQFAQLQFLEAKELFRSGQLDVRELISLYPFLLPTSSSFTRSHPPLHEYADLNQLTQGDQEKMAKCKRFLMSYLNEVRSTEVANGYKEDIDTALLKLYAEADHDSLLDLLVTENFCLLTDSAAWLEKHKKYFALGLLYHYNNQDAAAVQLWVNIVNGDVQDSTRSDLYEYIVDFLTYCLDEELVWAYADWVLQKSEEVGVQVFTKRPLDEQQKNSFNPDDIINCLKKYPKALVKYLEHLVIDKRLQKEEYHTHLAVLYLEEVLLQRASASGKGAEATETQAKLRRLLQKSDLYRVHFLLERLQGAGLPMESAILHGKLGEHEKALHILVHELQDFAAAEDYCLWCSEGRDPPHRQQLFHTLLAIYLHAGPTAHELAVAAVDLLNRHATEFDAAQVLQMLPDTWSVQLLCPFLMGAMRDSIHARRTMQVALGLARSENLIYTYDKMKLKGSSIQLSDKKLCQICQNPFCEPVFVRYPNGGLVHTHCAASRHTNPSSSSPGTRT
UniProt Q8NBP0, sequence (Q8NBP0 whole entry): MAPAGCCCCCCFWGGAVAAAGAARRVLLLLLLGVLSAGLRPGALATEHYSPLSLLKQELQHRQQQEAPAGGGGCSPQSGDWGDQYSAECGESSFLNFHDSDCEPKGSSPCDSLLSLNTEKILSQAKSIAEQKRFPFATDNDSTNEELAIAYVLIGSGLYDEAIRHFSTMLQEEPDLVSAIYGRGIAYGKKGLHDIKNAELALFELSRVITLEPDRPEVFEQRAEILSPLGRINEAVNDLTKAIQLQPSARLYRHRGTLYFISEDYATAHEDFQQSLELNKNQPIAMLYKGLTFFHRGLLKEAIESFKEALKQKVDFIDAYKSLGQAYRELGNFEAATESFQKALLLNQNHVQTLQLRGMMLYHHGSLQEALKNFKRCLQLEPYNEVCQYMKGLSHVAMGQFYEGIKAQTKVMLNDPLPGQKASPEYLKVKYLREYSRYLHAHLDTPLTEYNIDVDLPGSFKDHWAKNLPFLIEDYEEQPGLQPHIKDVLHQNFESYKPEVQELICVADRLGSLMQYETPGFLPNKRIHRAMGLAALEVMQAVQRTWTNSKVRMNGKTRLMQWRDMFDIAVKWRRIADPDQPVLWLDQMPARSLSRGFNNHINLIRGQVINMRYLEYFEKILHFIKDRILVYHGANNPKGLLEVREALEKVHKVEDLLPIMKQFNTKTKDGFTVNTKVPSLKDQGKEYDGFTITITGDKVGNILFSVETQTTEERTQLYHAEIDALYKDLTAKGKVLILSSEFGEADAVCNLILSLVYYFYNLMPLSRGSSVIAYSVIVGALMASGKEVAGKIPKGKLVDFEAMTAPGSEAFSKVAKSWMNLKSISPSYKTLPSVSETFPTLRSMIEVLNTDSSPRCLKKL
UniProt Q8TEQ0, sequence (Q8TEQ0 whole entry): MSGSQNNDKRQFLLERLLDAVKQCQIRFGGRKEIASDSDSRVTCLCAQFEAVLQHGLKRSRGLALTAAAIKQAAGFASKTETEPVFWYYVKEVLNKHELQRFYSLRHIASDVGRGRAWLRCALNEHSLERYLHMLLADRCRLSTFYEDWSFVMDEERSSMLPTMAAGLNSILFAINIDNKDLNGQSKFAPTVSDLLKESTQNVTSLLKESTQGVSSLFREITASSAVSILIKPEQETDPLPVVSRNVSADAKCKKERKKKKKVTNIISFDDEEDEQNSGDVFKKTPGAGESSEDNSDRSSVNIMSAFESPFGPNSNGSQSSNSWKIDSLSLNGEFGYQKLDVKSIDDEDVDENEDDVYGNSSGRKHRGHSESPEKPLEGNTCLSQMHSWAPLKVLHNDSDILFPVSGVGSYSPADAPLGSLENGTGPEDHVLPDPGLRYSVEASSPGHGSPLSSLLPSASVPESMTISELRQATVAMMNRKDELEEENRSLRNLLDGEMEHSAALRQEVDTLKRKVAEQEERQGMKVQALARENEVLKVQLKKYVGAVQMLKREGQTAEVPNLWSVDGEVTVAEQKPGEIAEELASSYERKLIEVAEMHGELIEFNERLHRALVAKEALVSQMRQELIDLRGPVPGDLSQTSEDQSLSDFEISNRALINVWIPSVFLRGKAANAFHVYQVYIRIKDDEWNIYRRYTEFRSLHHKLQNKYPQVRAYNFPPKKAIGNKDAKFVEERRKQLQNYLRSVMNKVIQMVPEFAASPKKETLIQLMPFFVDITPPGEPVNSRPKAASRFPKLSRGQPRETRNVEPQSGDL
UniProt Q8N5M4, sequence (Q8N5M4 whole entry, one chain of several): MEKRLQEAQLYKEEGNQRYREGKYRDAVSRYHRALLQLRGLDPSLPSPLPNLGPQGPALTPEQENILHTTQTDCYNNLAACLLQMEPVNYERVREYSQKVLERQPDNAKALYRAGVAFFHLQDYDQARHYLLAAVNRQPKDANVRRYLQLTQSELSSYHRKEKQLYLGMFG
UniProt Q86UK7, sequence (Q86UK7 whole entry): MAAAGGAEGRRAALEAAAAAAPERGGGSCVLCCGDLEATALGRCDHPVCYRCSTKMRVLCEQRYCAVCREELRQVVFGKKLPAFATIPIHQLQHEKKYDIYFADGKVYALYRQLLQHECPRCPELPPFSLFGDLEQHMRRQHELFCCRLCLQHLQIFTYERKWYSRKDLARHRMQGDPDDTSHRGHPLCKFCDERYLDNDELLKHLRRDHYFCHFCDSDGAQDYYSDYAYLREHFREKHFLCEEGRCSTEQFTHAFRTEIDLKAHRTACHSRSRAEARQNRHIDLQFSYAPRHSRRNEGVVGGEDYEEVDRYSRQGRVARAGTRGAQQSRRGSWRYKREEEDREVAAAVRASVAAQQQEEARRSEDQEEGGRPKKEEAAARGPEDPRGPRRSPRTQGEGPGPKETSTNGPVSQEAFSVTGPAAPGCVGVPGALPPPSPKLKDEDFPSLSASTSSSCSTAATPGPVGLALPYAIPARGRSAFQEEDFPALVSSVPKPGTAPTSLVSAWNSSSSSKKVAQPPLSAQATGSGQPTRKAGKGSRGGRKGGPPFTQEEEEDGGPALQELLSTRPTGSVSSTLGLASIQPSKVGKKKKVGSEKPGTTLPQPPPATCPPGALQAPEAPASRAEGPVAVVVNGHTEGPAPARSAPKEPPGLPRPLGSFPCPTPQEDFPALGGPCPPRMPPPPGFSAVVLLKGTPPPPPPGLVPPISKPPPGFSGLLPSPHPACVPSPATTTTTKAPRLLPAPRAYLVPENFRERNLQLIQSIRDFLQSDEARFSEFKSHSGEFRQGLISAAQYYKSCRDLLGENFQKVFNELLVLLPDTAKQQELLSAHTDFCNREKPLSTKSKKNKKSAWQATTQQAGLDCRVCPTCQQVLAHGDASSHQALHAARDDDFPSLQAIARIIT

On to UniProt Q93074-2, for which the NP40-soluble protein abundance runs as follows: (concentration: 1mM) 1.01 ± 0.032; (concentration: 2mM) 1 ± 0.028; (concentration: 4mM) 1.06 ± 0.019; (concentration: 6mM) 0.971 ± 0.08; (concentration: 8mM) 0.984 ± 0.042; (concentration: 10mM) 0.999 ± 0.067.
Turning to UniProt Q86UK7|Q86UK7-3|Q86UK7-2, the NP40-soluble protein abundance is 1.03 ± 0.043 (concentration: 1mM); 1.03 ± 0.022 (concentration: 2mM); 1.07 ± 0.031 (concentration: 4mM); 1.08 ± 0.038 (concentration: 6mM); 1.1 ± 0.048 (concentration: 8mM); 1.11 ± 0.07 (concentration: 10mM).
Consider PSME4 (UniProt Q14997), for which the NP40-soluble protein abundance came out at 0.9678 ± 0.0088 (concentration: 1mM); 0.905 ± 0.072 (concentration: 2mM); 0.968 ± 0.045 (concentration: 4mM); 0.884 ± 0.075 (concentration: 6mM); 0.925 ± 0.11 (concentration: 8mM); 0.884 ± 0.11 (concentration: 10mM).
For TGFBRAP1 (UniProt Q8WUH2), the NP40-soluble protein abundance (concentration: 1mM) was 0.96 ± 0.042; the NP40-soluble protein abundance (concentration: 2mM) stood at 0.89 ± 0.093; the NP40-soluble protein abundance (concentration: 4mM) was 0.93 ± 0.048; the NP40-soluble protein abundance (concentration: 6mM) is 0.895 ± 0.064; the NP40-soluble protein abundance (concentration: 8mM) came out at 0.916 ± 0.047; the NP40-soluble protein abundance (concentration: 10mM) was 0.889 ± 0.052.
For the target UniProt Q5RI15|Q5RI15-2, the NP40-soluble protein abundance by setting is: (concentration: 1mM) 1.12 ± 0.073; (concentration: 2mM) 1.13 ± 0.1; (concentration: 4mM) 1.05 ± 0.034; (concentration: 6mM) 1.1 ± 0.044; (concentration: 8mM) 1.05 ± 0.049; (concentration: 10mM) 1.11 ± 0.04.
On to UniProt Q15365, for which the NP40-soluble protein abundance was found to be 1.031 ± 0.0057 (concentration: 1mM); 1.04 ± 0.038 (concentration: 2mM); 1.04 ± 0.033 (concentration: 4mM); 1 ± 0.02 (concentration: 6mM); 1.01 ± 0.014 (concentration: 8mM); 1.01 ± 0.03 (concentration: 10mM).
In the case of UniProt Q8WUQ7|Q8WUQ7-2, the NP40-soluble protein abundance stood at 1.05 ± 0.027 (concentration: 1mM); 1.05 ± 0.027 (concentration: 2mM); 1.09 ± 0.03 (concentration: 4mM); 1.06 ± 0.023 (concentration: 6mM); 1.06 ± 0.031 (concentration: 8mM); 1.11 ± 0.063 (concentration: 10mM).
Turning to UniProt Q7Z7K6|Q7Z7K6-3, the NP40-soluble protein abundance runs as follows: (concentration: 1mM) 1.08 ± 0.068; (concentration: 2mM) 1.153 ± 0.0086; (concentration: 4mM) 1.3 ± 0.087; (concentration: 6mM) 1.51 ± 0.12; (concentration: 8mM) 1.72 ± 0.052; (concentration: 10mM) 2.1 ± 0.13.
Take “UniProt Q15084|Q15084-2|Q15084-3|Q15084-4|Q15084-5”: the NP40-soluble protein abundance reads like this: (concentration: 1mM) 0.949 ± 0.019; (concentration: 2mM) 0.989 ± 0.021; (concentration: 4mM) 0.9386 ± 0.0066; (concentration: 6mM) 0.951 ± 0.032; (concentration: 8mM) 0.92 ± 0.022; (concentration: 10mM) 0.94 ± 0.047.
Regarding UniProt Q8N5M4|E9PKV8, the NP40-soluble protein abundance by setting is: (concentration: 1mM) 0.932 ± 0.054; (concentration: 2mM) 0.94 ± 0.03; (concentration: 4mM) 0.91 ± 0.032; (concentration: 6mM) 0.984 ± 0.064; (concentration: 8mM) 0.961 ± 0.055; (concentration: 10mM) 0.938 ± 0.071.
Turning to UniProt Q16630-2|Q16630, the NP40-soluble protein abundance runs as follows: (concentration: 1mM) 1.067 ± 0.004; (concentration: 2mM) 1.12 ± 0.043; (concentration: 4mM) 1.149 ± 0.0081; (concentration: 6mM) 1.22 ± 0.025; (concentration: 8mM) 1.3 ± 0.017; (concentration: 10mM) 1.51 ± 0.045.
As to OVCA2 (UniProt Q8WZ82), the NP40-soluble protein abundance runs as follows: (concentration: 1mM) 1.01 ± 0.018; (concentration: 2mM) 0.992 ± 0.052; (concentration: 4mM) 1.01 ± 0.062; (concentration: 6mM) 0.981 ± 0.018; (concentration: 8mM) 1.01 ± 0.041; (concentration: 10mM) 0.999 ± 0.03.
For the target UniProt Q5EBL8|Q5EBL8-2, the NP40-soluble protein abundance (concentration: 1mM) was determined as 1 ± 0.011; the NP40-soluble protein abundance (concentration: 2mM) is 1.02 ± 0.023; the NP40-soluble protein abundance (concentration: 4mM) came to 0.9905 ± 0.0052; the NP40-soluble protein abundance (concentration: 6mM) is 1 ± 0.025; the NP40-soluble protein abundance (concentration: 8mM) was 1.02 ± 0.03; the NP40-soluble protein abundance (concentration: 10mM) came to 1.017 ± 0.0054.
For the target TMED4 (UniProt Q7Z7H5), the NP40-soluble protein abundance (concentration: 1mM) turned out to be 1.017 ± 0.0076; the NP40-soluble protein abundance (concentration: 2mM) came out at 0.973 ± 0.026; the NP40-soluble protein abundance (concentration: 4mM) was 0.99 ± 0.032; the NP40-soluble protein abundance (concentration: 6mM) worked out at 1.02 ± 0.036; the NP40-soluble protein abundance (concentration: 8mM) is 1.02 ± 0.025; the NP40-soluble protein abundance (concentration: 10mM) was determined as 1 ± 0.038.
As to UniProt Q8TEQ0|Q8TEQ0-2, the NP40-soluble protein abundance reads like this: (concentration: 1mM) 1.02 ± 0.035; (concentration: 2mM) 1.03 ± 0.047; (concentration: 4mM) 1.01 ± 0.029; (concentration: 6mM) 0.98 ± 0.054; (concentration: 8mM) 0.969 ± 0.017; (concentration: 10mM) 0.953 ± 0.021.
In the case of UniProt Q7L0J3|Q7L0J3-2, the NP40-soluble protein abundance (concentration: 1mM) came to 1 ± 0.032; the NP40-soluble protein abundance (concentration: 2mM) amounted to 1.05 ± 0.072; the NP40-soluble protein abundance (concentration: 4mM) was 1.03 ± 0.031; the NP40-soluble protein abundance (concentration: 6mM) is 1.02 ± 0.025; the NP40-soluble protein abundance (concentration: 8mM) amounted to 1.03 ± 0.033; the NP40-soluble protein abundance (concentration: 10mM) stood at 1.02 ± 0.028.
Turning to UniProt Q969T7|Q969T7-2, the NP40-soluble protein abundance by setting is: (concentration: 1mM) 0.981 ± 0.054; (concentration: 2mM) 0.95 ± 0.043; (concentration: 4mM) 0.999 ± 0.029; (concentration: 6mM) 0.966 ± 0.025; (concentration: 8mM) 0.96 ± 0.042; (concentration: 10mM) 0.963 ± 0.046.
Consider PPWD1 (UniProt Q96BP3), for which the NP40-soluble protein abundance (concentration: 1mM) came out at 0.984 ± 0.013; the NP40-soluble protein abundance (concentration: 2mM) worked out at 0.933 ± 0.087; the NP40-soluble protein abundance (concentration: 4mM) stood at 1 ± 0.06; the NP40-soluble protein abundance (concentration: 6mM) amounted to 1.01 ± 0.037; the NP40-soluble protein abundance (concentration: 8mM) worked out at 1.04 ± 0.042; the NP40-soluble protein abundance (concentration: 10mM) is 1.02 ± 0.036.
Regarding CLYBL (UniProt Q8N0X4), the NP40-soluble protein abundance stood at 1.01 ± 0.016 (concentration: 1mM); 0.978 ± 0.013 (concentration: 2mM); 1 ± 0.02 (concentration: 4mM); 0.982 ± 0.043 (concentration: 6mM); 0.9692 ± 0.0037 (concentration: 8mM); 0.9819 ± 0.0062 (concentration: 10mM).
Take NUP210 (UniProt Q8TEM1): the NP40-soluble protein abundance reads like this: (concentration: 1mM) 0.992 ± 0.025; (concentration: 2mM) 0.952 ± 0.025; (concentration: 4mM) 0.975 ± 0.021; (concentration: 6mM) 0.972 ± 0.037; (concentration: 8mM) 1.01 ± 0.029; (concentration: 10mM) 0.986 ± 0.044.
For UniProt Q684P5-2|Q684P5-3|Q684P5, the NP40-soluble protein abundance reads like this: (concentration: 1mM) 1 ± 0.035; (concentration: 2mM) 1 ± 0.024; (concentration: 4mM) 0.997 ± 0.051; (concentration: 6mM) 0.977 ± 0.029; (concentration: 8mM) 0.963 ± 0.048; (concentration: 10mM) 0.968 ± 0.026.
For UniProt Q86VP1-2|Q86VP1-4|B8ZZD4, the NP40-soluble protein abundance runs as follows: (concentration: 1mM) 0.977 ± 0.039; (concentration: 2mM) 1.01 ± 0.026; (concentration: 4mM) 0.963 ± 0.024; (concentration: 6mM) 0.935 ± 0.038; (concentration: 8mM) 0.925 ± 0.033; (concentration: 10mM) 0.936 ± 0.031.
Turning to EIF3A (UniProt Q14152), the NP40-soluble protein abundance was 1.05 ± 0.029 (concentration: 1mM); 1.08 ± 0.044 (concentration: 2mM); 1.12 ± 0.087 (concentration: 4mM); 1.19 ± 0.12 (concentration: 6mM); 1.25 ± 0.12 (concentration: 8mM); 1.38 ± 0.19 (concentration: 10mM).
With UniProt Q14677|Q14677-2|Q14677-3, the NP40-soluble protein abundance (concentration: 1mM) worked out at 0.999 ± 0.026; the NP40-soluble protein abundance (concentration: 2mM) turned out to be 1.03 ± 0.069; the NP40-soluble protein abundance (concentration: 4mM) worked out at 0.983 ± 0.052; the NP40-soluble protein abundance (concentration: 6mM) turned out to be 1 ± 0.026; the NP40-soluble protein abundance (concentration: 8mM) amounted to 0.974 ± 0.03; the NP40-soluble protein abundance (concentration: 10mM) came out at 1.03 ± 0.043.
Regarding UniProt Q8NBP0|Q8NBP0-2, the NP40-soluble protein abundance was 0.998 ± 0.019 (concentration: 1mM); 0.97 ± 0.025 (concentration: 2mM); 0.9847 ± 0.0052 (concentration: 4mM); 0.984 ± 0.025 (concentration: 6mM); 0.992 ± 0.032 (concentration: 8mM); 0.991 ± 0.027 (concentration: 10mM).

Source of the values: the supplement of paper PMC6411743.
